According to PubChem BioAssay (Tox21):
Where “and” joins values, the source holds several entries; their conditions need not be identical. Equal entries are not always repeated. Records with an inconclusive call do not appear. A structure can be active in one record and inactive in another. Calls of active or inactive are those of the source. Unless noted, calls follow the shape of the dose curve; as a rule, active = well fitted curve in the direction sought with a large enough effect in the repeat runs; inconclusive = weak or mixed curves; inactive = no such curve, though single readings can be large; an effect the other way counts as inactive or inconclusive.

Tests used:
[1] = biological target: Luciferin 4-monooxygenase (Photinus pyralis) (UniProt P08659); test: qHTS assay to identify small molecule inhibitors of firefly luciferase (AID 1224835); also: potency is read from the fitted curve at half-maximal effect; nearly all actives have a fitted effect of over 25% in size
Procedure, shortened: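 Inhibition of purified Photinus luciferase is measured by luminescence. Substrate levels (D-luciferin, ATP) sit at their KM values. Each compound is tested in a concentration series.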

[2] = biological target: Nuclear receptor subfamily 1 group I member 3 (Homo sapiens) (UniProt Q14994); test: qHTS assay to identify small molecule agonists of the constitutive androstane receptor (CAR) signaling pathway (AID 1224839);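 also: HepG2 cells stably carrying human CAR and a CYP2B6 luciferase reporter; % is scaled to controls: 0 for no effect and ±100 for the full control effect; nearly all actives have a fitted effect of over 15% in size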
Procedure, shortened: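 Readout: firefly luciferase luminescence via ONE-Glo. System: HepG2 double-stable for hCAR and CYP2B6-2.2kb. Conditions: 15-point compound titration, PK11195 at 0.75 uM final, 24 h incubation.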

[3] = qHTS assay to identify small molecule antagonists of the estrogen related receptor signaling pathway with the pleiotropic PPARgamma coactivator (PGC) from Tox21 10K library (AID 1224841; call rule not given here; also: actives are mostly falling curves and most rising ones were filed inactive; nearly all actives have a fitted effect of over 50% in size; also: potency is read from the fitted curve at half-maximal effect)
Procedure, shortened: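 Compound exposure ran 18 hours at 37 C in PGC/ERR cells (2,000/well) that had first rested 6 hours in a 37 C/5% CO2 incubator. Luciferase activity was then detected with One-Glo after a 30-minute room-temperature step.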

[4] = qHTS assay to identify small molecule agonists of the estrogen related receptor signaling pathway with the pleiotropic PPARgamma coactivator (PGC) from Tox21 10K library (AID 1224842); also: % is scaled to controls: 0 for no effect and ±100 for the full control effect; nearly all actives have a fitted effect of over 15% in size
Procedure, shortened: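 Luminescence from One-Glo (30 min, room temperature) measured after PGC/ERR cells had 18 h at 37 C with pinned compound (23 nL in DMSO). Cells had been seeded at 2,000 per well and pre-incubated 6 h.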

[5] = biological target: Thyrotropin receptor (Homo sapiens) (UniProt P16473); test: qHTS assay to identify small molecule agonists of the thyroid stimulating hormone receptor (TSHR) signaling pathway (AID 1224843; calls by dose curve; also: nearly all actives have a fitted effect of over 45% in size; also: potency is read from the fitted curve at half-maximal effect; as to activation: % is scaled to controls: 0 for no effect and ±100 for the full control effect)
Procedure, shortened: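 HEK293 cells stably bearing the thyrotropin receptor were plated at 800 cells/well and challenged with compound (30 min, RT). Accumulated cAMP was quantified via cAMP-d2 competing for cryptate-tagged antibody.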

[6] = qHTS assay to identify small molecule agonists of the hypoxia (HIF-1) signaling pathway - cell viability counter screen (AID 1224844; calls by dose curve; also: nearly all actives have a fitted effect of over 50% in size; also: potency is read from the fitted curve at half-maximal effect)
Procedure, shortened: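 Luminescent ATP content (CellTiter-Glo, 30 min, room temperature) served as the viability measure in HRE-bla ME-180 cells exposed to compounds for 17 hrs in low-serum medium (0.5% dialyzed FBS).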

[7] = qHTS assay to identify small molecule antagonists of the estrogen related receptor (ERR) signaling pathway from Tox21 library (AID 1224848); also: nearly all actives have a fitted effect of over 50% in size; also: potency is read from the fitted curve at half-maximal effect
Procedure, shortened: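 Reading was by luminescence 30 min after ONE-Glo addition. Before that, ERR cells at 2,000 per well had rested 6 h at 37 C/5% CO2 and then received pin-tooled compounds in DMSO for 18 h at 37 C.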

[8] = qHTS assay to identify small molecule agonists of the estrogen related receptor (ERR) signaling pathway from Tox21 library (AID 1224849; calls by dose curve; also: % is scaled to controls: 0 for no effect and ±100 for the full control effect; nearly all actives have a fitted effect of over 15% in size); conditions: ERR reporter cell line, ONE-Glo luciferase, 18 h
Procedure, shortened: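 We plated ERR reporter cells, waited 6 h, added compounds in DMSO by pin tool and incubated them 18 h at 37 C. ONE-Glo was then added and luminescence read after 30 min.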

[9] = qHTS RealTime-Glo MT Cell Viability Assay in HEK293 cells - 32 hour (AID 1224868); also: nearly all actives have a fitted effect of over 50% in size; also: potency is read from the fitted curve at half-maximal effect
Procedure, shortened: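 Reads taken at 0, 8, 16, 24, 32 and 40 h from the same wells. HEK293 cells (600/well) carried RealTime-Glo reagents from seeding, with compound added after a 5 h settle at 37 C.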

[10] = A CellTox Green Cytotoxicity Assay to monitor cytotoxicity in HEK293 cells - 0 hour (AID 1224869)
Procedure, shortened: (§1)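 Each value comes from one timepoint of a single continuous run in which HEK293 cells with CellTox Green were exposed to compound for up to 40 h at 37 C, dye fluorescence rising with cell death.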

[11] = qHTS RealTime-Glo MT Cell Viability Assay in HepG2 cells - 40 hour (AID 1224870); also: nearly all actives have a fitted effect of over 50% in size; also: potency is read from the fitted curve at half-maximal effect
Procedure, shortened: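 Real-time viability: cells seeded at 600 per well together with NanoLuc and cell-permeant prosubstrate, compounds added after 5 h incubation. Luminescence tracked at 0, 8, 16, 24, 32 and 40 h of exposure.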

[12] = qHTS assay to identify small molecule agonists of the constitutive androstane receptor (CAR) signaling pathway - cell viability counter screen (AID 1224836); also: nearly all actives have a fitted effect of over 45% in size; also: potency is read from the fitted curve at half-maximal effect; as to viability change, negative = cytotoxic: % is scaled to controls: 0 for no effect and ±100 for the full control effect
Procedure, shortened: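 Double-stable HepG2 hepatoma cells (hCAR plus CYP2B6-2.2kb) are treated for 23 h at 37 C with test compounds in 15-point concentration series. PK11195 at 0.75 uM final is co-added. Cell viability is quantified by CellTiter-Fluor.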

[13] = qHTS assay to identify small molecule antagonists of the constitutive androstane receptor (CAR) signaling pathway - cell viability counter screen (AID 1224837); also: nearly all actives have a fitted effect of over 45% in size; also: potency is read from the fitted curve at half-maximal effect
Procedure, shortened: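 Fluorescence from CellTiter-Fluor served as the viability signal. Human hepatoma HepG2 cells stably bearing hCAR and CYP2B6-2.2kb received compound plus CITCO (50 nM final) for 23 hr.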

[14] = biological target: Nuclear receptor subfamily 1 group I member 3 (Homo sapiens) (UniProt Q14994); test: qHTS assay to identify small molecule antagonists of the constitutive androstane receptor (CAR) signaling pathway (AID 1224838);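 also: HepG2 cells stably expressing hCAR with CYP2B6 luciferase reporter stimulated by CITCO; % is scaled to controls: 0 for no effect and ±100 for the full control effect; nearly all actives have a fitted effect of over 40% in size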
Procedure, shortened: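 Quantitative HTS in double-stable HepG2-CYP2B6-hCAR cells. After 4 h plating, cells get compound (15 concentrations) and CITCO at 50 nM final, incubate 24 h at 37 C, then ONE-Glo luminescence is read.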

[15] = qHTS assay to identify small molecule antagonists of the estrogen related receptor signaling pathway with the pleiotropic PPARgamma coactivator (PGC) from Tox21 10K library - cell viability counter screen (AID 1224840; active = well fitted cell-killing curve with a large enough effect in the repeat runs, not every such curve was filed as active; also: nearly all actives have a fitted effect of over 40% in size; also: potency is read from the fitted curve at half-maximal effect)
Procedure, shortened: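 Compounds in DMSO, alongside positive and negative controls, were pinned onto PGC/ERR cells (2,000 per well). Exposure lasted 17.5 hours at 37 C, followed by a 30-minute CellTiter-Fluor incubation and fluorescence reading.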

[16] = qHTS assay to identify small molecule agonists of H2AX (AID 1224845; active = well fitted activation curve with a large enough effect in the signal ratio in the repeat runs, not every such curve was filed as active; the % refers to the signal ratio; also: % is scaled to controls: 0 for no effect and ±100 for the full control effect)
Procedure, shortened: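 Phospho-H2AX Ser139 measured by HTRF (ex 320 nm; em 665 and 620 nm) after 24 hr antibody incubation. Compounds, 15 concentrations, 0.76% DMSO, were applied to CHO-K1 cells for 3hr at 37C before lysis.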

[17] = qHTS assay to identify small molecule agonists of the hypoxia (HIF-1) signaling pathway (AID 1224846; active = well fitted activation curve with a large enough effect in the signal ratio in the repeat runs, not every such curve was filed as active; the % refers to the signal ratio; also: % is scaled to controls: 0 for no effect and ±100 for the full control effect)
Procedure, shortened: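 Measured by blue/green FRET after loading CCF4-AM: beta-lactamase expressed from a hypoxia response element in ME-180 cells. Test agents were delivered in DMSO and left 17 hrs; cells had been plated 5 hrs earlier in low-serum (0.5% dialyzed FBS) medium.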

[18] = qHTS assay to identify small molecule agonists of H2AX - cell viability counter screen (AID 1224847; calls by dose curve; also: nearly all actives have a fitted effect of over 30% in size; also: potency is read from the fitted curve at half-maximal effect)
Procedure, shortened: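 For this counter screen, overnight-attached CHO-K1 cells received test compounds (15 concentrations, 0.76% DMSO final); 3 hr later at 37C, CellTiter-Glo reagent was added and luminescence recorded after 30 min at room temperature.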

[19] = qHTS RealTime-Glo MT Cell Viability Assay in HepG2 cells - 24 hour (AID 1224867); also: nearly all actives have a fitted effect of over 50% in size; also: potency is read from the fitted curve at half-maximal effect
Procedure, shortened: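 HepG2 suspension premixed with RealTime-Glo reagents is plated at 600 cells per well and left 5 h at 37 C/5% CO2. Compounds in DMSO then go in, and bioluminescence reflecting viable cell number is recorded over 40 h.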

[20] = A CellTox Green Cytotoxicity Assay to monitor cytotoxicity in HEK293 cells - 40 hour (AID 1224871); also: nearly all actives have a fitted effect of over 45% in size; also: potency is read from the fitted curve at half-maximal effect
Procedure, shortened: as §1

[21] = at 92.4 µM (top of the series) unless noted

Chain of Thyrotropin receptor (Homo sapiens) (P16473 whole entry, looked up): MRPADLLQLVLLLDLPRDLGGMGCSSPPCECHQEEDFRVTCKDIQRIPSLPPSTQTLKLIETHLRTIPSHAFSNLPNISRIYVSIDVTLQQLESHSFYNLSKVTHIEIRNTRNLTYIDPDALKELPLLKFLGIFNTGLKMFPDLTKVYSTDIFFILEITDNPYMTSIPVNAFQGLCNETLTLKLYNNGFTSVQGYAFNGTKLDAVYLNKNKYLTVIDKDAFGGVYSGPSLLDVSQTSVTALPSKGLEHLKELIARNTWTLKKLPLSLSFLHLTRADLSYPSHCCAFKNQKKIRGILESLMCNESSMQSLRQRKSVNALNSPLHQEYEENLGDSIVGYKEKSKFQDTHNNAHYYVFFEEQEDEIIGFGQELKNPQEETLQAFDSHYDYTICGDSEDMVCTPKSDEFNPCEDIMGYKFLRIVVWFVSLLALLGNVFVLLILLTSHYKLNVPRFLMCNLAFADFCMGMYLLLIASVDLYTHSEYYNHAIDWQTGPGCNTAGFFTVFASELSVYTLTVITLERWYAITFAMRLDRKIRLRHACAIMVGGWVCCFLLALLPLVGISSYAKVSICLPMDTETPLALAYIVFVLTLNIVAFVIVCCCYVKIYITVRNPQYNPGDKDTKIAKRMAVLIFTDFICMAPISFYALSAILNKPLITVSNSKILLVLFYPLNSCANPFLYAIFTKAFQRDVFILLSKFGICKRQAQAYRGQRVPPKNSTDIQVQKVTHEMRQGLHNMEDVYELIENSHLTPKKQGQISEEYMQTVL
Chain of Nuclear receptor subfamily 1 group I member 3 (Homo sapiens) (Q14994 whole entry, looked up): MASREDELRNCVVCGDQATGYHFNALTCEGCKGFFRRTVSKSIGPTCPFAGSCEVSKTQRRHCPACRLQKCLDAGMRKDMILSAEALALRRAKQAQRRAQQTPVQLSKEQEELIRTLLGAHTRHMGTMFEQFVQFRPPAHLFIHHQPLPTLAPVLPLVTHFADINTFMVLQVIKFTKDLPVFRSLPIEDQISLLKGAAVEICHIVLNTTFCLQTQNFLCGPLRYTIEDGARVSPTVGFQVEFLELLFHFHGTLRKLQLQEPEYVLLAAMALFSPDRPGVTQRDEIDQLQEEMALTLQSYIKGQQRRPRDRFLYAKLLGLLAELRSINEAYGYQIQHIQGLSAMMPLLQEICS
Chain of Luciferin 4-monooxygenase (Photinus pyralis) (P08659 whole entry, looked up): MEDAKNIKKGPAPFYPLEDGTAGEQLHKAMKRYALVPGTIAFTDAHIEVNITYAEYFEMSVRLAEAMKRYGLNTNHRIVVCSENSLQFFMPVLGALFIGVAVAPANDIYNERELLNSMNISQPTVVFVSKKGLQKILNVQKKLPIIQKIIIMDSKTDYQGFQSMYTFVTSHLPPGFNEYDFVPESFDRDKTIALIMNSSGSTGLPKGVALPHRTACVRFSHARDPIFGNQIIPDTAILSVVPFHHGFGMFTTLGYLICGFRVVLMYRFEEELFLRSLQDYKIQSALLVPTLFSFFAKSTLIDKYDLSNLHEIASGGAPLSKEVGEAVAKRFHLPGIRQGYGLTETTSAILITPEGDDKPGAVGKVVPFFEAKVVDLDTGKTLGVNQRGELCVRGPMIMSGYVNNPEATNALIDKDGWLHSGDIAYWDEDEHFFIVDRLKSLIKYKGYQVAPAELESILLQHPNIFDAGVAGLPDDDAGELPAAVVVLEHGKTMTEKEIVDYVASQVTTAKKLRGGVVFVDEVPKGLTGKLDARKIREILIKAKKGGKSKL

COc1cc(C=C2CCC/C(=C\c3ccc(O)c(OC)c3)C2=O)ccc1O
inactive: Potency [2] | Potency [4] | Potency [5] | activity change, positive = activation [8, 21] -63.1% [at 42.5 µM] | Potency [10]
active: Potency [1] 30.9 µM | Potency [3] 11.9 µM | Potency [6] 15.1 µM | Potency [7] 8.41 µM | Potency [9] 23.9 µM | Potency [11] 23.9 µM

Cc1cccc(Br)c1
inactive: Potency [12] | Potency [13] | Potency [14] | Potency [15] | Potency [5] | Potency [16] | outcome [17] | Potency [18] | Potency [19] | Potency [9] | Potency [10] | Potency [11] | Potency [20]

O=C=NCc1cccc(CN=C=O)c1
inactive: viability change, negative = cytotoxic [12] -4.88% [at 19 µM] | activity change, negative = cytotoxicity [13] -0.191% [at 19 µM] | activity, negative = inhibition [14] -4.42% [at 19 µM] | activation [2] -1.77% [at 19 µM] | viability change, negative = cytotoxic [15] -5.21% [at 19 µM] | activation [5] 1.05% [at 19 µM] | activity change, negative = cytotoxicity [6] 6.46% [at 15.8 µM] | activation (H2AX phosphorylation) [16] -2.62% [at 31.6 µM] | activation [17] -0.762% [at 15.8 µM] | activity change, negative = cytotoxicity [18] 1.36% [at 31.6 µM] | activity change, negative = cytotoxicity [19] 1.03% [at 15.8 µM] | activity change, negative = cytotoxic [9] 6.09% [at 15.8 µM] | cytotoxicity [10] -8.38% [at 15.8 µM] | cytotoxicity increase [20] -14.1% [at 15.8 µM]

CCCSS/C(CCO)=C(\C)N(C=O)Cc1cnc(C)nc1N
inactive: Potency [12] | Potency [13] | Potency [2] | Potency [15] | Potency [5] | outcome [17] | Potency [10] | Potency [20]

CCc1cccc(CC)c1N(COC)C(=O)CS(=O)(=O)O
inactive: Potency [12] | Potency [13] | Potency [2] | Potency [15] | Potency [3] | Potency [4] | Potency [5] | Potency [6] | Potency [16] | outcome [17] | Potency [7] | activity change, positive = activation [8, 21] -4.79% | Potency [19] | Potency [9] | Potency [10] | Potency [11] | Potency [20]

Brc1ccccn1
inactive: Potency [12] | Potency [13] | Potency [14] | Potency [2] | Potency [15] | Potency [5] | Potency [6] | Potency [16] | outcome [17] | Potency [18] | Potency [19] | Potency [9] | Potency [10] | Potency [11] | Potency [20]

CCCCCCCCCCCCCOP(=O)(O)O
inactive: Potency [12] | Potency [13] | Potency [14] | Potency [2] | Potency [15] | Potency [3] | Potency [4] | Potency [6] | Potency [16] | outcome [17] | Potency [18] | Potency [7] | activity change, positive = activation [8, 21] -2% | Potency [19] | Potency [9] | Potency [10] | Potency [20]

Cc1cccc(C)n1
inactive: Potency [12] | Potency [13] | Potency [14] | Potency [2] | Potency [15] | Potency [5] | Potency [6] | Potency [16] | outcome [17] | Potency [18] | Potency [19] | Potency [9] | Potency [10] | Potency [11] | Potency [20]

Brc1ccccc1-c1ccccc1
inactive: Potency [12] | Potency [13] | Potency [2] | Potency [15] | Potency [4] | Potency [7] | Potency [9] | Potency [10] | Potency [11]
active: Potency [6] 36.8 µM

CCCC(CC)CCCCCCCN (stereo not drawn)
active: Potency [18] 103 µM | Potency [20] 50.2 µM
inactive: Potency [12] | Potency [13] | Potency [14] | Potency [2] | Potency [15] | Potency [3] | Potency [4] | Potency [16] | activity change, positive = activation [8, 21] -20.1% | Potency [19] | Potency [10] | Potency [11]

CC1=C(/C=C/C(C)=C/C=C/C(C)=C/C(=O)Nc2ccc(O)cc2)C(C)(C)CCC1
active: Potency [12] 23.7 µM | Potency [13] 29.8 µM | Potency [15] 28 µM and 13.3 µM | Potency [3] 6.27 µM | Potency [5] 22.2 µM and 11.9 µM | Potency [6] 22.4 µM and 19 µM | Potency [7] 14 µM and 11.9 µM | Potency [9] 1 µM and 425 nM
inactive and 26.8 µM (active): Potency [19]
inactive: Potency [2] | Potency [4] | Potency [16] | activity change, positive = activation ([8]; at 42.5 µM (top of the series)) -57.7% | activity change, positive = activation ([8]; at 92.4 µM (top of the series)) -54.4% | Potency [11] | Potency [20]

CCCCCCCC/C=C\CCCCCCCC(=O)NCc1ccc(O)c(OC)c1
inactive: Potency [12] | Potency [13] | Potency [2] | Potency [15] | Potency [6] | Potency [16] | Potency [18] | activity change, positive = activation [8, 21] -18.5% [at 42.5 µM] | Potency [19] | Potency [10] | Potency [11] | Potency [20]
active: Potency [9] 2.68 µM
